Test [1] has as its target ATP-dependent 6-phosphofructokinase (Trypanosoma brucei brucei) (UniProt O15648). The test can be described thus: qHTS Assay to Find Inhibitors of T. brucei phosphofructokinase: hit validation (AID 492961). Note: potency is the fitted concentration of half-maximal effect. Put shortly:
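ADP-Glo luminescence read-out of ADP formed by 1.25 nM PFK from 0.1 mM ATP and 0.5 mM F6P (TEA pH 8.0, 45 min, RT). Compounds titrated; activity normalized to no-enzyme and full-enzyme controls.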

The target of test [2] is Tyrosyl-DNA phosphodiesterase 1 (Homo sapiens) (UniProt Q9NUW8). The test is described as follows: Confirmation Assay for Inhibitors of Tyrosyl-DNA Phosphodiesterase (TDP1) (AID 489007). Note: potency is the fitted concentration of half-maximal effect; nearly all actives have a fitted effect of over 40% in size. Conditions: recombinant human TDP1 enzymatic activity, dose-response. Put shortly: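 Recombinant E. coli-expressed Tdp1 (1 nM final) was preincubated with compounds 15 min at room temperature, then reacted 5 min with 15 nM 5'-biotin/3'-phosphotyrosine-FITC DNA substrate; cleavage read as loss of AlphaScreen signal (10 ug/ml beads, 10 min).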

Test [3] concerns the target Ubiquitin carboxyl-terminal hydrolase 1 (Homo sapiens) (UniProt O94782). The test can be described thus: Inhibitors of USP1/UAF1: Pilot qHTS (AID 504865).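 Note: rhodamine fluorescence freed from ubiquitin-rhodamine substrate followed over time; top concentration of the series differs between compounds; nearly all actives have a fitted effect of over 35% in size.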 The essentials: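 In 50mM HEPES pH 7.8 containing 0.5mM EDTA, 1mM TCEP, 0.1 mg/ml BSA and 0.01% Tween-20, 1nM USP1/UAF1 is exposed to compound for 15 min, then Ub-Rho (150nM final) is added and fluorescence is read over time.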
On the technique in general: qHTS replaces the single test concentration by a dilution series.

For test [4], the target named is Transient receptor potential cation channel subfamily V member 1 (Homo sapiens) (UniProt Q8NER1). The test is described as follows: HTS Assay for Compounds that Act as Enhancers of the Vanilloid Receptor 1 (AID 488979). The essentials: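 Calcium influx kinetics via Fluo-8 (480/520 nm) in TRPV1-expressing cells, 2000/well cultured overnight at 35.5C. Compound-alone read 3 min (agonist phase), followed by EC20 capsaicin challenge for 2 min (enhancer phase).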

In test [5] the target is Thyrotropin receptor (Homo sapiens) (UniProt P16473). The test is described as follows: qHTS Assay for Antagonists of the Thyroid Stimulating Hormone Receptor (AID 488980). Note: series mostly up to about 58 µM. Put shortly: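 Readout is cAMP by HTRF competition between cellular cAMP and cAMP-d2 for a cryptate-labelled antibody. Antagonism was assessed in TSHR-transfected HEK293 cells stimulated with 4 nM TSH (EC80, final) in the presence of RO 20-1724.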

Test [6] concerns the target Galactokinase (Homo sapiens) (UniProt P51570). The test can be described thus: qHTS Validation Assay for Inhibitors of Human Galactokinase (GALK) (AID 493189). The essentials:
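5 nM GALK / 100 uM galactose / 35 uM ATP, 20 mM HEPES pH8.0, 5 mM MgCl2, 60 mM NaCl, 1 mM DTT, 0.01% BSA (final). RT 1 h; Kinase-Glo Plus luminescence.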

Test [7] is described as follows: Validation screen for small molecules that induce DNA re-replication in SW480 colon adenocarcinoma cells (AID 504364). The essentials: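 SW480 cells seeded at 250 per well were exposed to compound or DMSO for 48 hr at 37 C, 5% CO2, then stained with Hoechst for 40 min. DNA content per nucleus was imaged (405 nm ex, 500-530 nm em).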

Inconclusive results are not listed. Where a call stands in place of a potency, no number is given. Activity calls are given as the source filed them. Calls come from the whole dose curve; as a rule, active = well fitted curve in the direction sought with a large enough effect; inconclusive = small, poorly fitted or top-dose-only effect, or another doubt; inactive = no such curve, though single readings can be large; an effect the other way counts as inactive or inconclusive.

Sequence of ATP-dependent 6-phosphofructokinase (Trypanosoma brucei brucei) (O15648 whole entry, looked up): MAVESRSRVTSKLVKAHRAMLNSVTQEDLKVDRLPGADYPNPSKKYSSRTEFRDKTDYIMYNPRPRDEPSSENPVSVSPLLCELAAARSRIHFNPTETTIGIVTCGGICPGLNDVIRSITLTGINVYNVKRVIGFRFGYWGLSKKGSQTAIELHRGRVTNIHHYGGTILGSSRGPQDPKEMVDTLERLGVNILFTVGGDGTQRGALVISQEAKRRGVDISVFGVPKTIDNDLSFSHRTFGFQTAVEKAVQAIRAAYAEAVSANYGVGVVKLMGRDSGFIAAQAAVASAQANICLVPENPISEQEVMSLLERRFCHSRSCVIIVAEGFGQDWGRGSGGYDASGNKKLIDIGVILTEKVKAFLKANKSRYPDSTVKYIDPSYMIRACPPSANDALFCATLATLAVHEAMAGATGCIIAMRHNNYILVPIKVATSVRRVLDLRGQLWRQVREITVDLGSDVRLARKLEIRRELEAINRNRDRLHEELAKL
Sequence of Ubiquitin carboxyl-terminal hydrolase 1 (Homo sapiens) (O94782 whole entry, looked up): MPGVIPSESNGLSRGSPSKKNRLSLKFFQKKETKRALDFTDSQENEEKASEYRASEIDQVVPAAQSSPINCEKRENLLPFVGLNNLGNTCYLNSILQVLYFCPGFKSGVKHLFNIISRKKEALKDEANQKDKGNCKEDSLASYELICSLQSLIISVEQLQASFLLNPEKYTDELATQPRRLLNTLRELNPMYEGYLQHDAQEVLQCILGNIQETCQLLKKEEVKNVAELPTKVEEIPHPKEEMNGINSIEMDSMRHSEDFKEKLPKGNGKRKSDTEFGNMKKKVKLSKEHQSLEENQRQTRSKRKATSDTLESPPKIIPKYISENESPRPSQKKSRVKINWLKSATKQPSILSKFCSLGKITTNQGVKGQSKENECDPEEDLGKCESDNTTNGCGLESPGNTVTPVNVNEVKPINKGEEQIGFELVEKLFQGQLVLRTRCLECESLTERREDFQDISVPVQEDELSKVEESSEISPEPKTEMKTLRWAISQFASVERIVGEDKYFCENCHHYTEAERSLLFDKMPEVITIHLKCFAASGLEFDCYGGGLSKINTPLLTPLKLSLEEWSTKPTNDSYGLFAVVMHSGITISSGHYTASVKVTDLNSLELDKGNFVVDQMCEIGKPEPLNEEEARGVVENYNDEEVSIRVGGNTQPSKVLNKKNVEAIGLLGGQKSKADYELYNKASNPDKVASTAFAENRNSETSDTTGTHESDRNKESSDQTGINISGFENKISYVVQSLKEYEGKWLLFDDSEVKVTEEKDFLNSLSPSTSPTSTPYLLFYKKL
Sequence of Tyrosyl-DNA phosphodiesterase 1 (Homo sapiens) (Q9NUW8 whole entry, looked up): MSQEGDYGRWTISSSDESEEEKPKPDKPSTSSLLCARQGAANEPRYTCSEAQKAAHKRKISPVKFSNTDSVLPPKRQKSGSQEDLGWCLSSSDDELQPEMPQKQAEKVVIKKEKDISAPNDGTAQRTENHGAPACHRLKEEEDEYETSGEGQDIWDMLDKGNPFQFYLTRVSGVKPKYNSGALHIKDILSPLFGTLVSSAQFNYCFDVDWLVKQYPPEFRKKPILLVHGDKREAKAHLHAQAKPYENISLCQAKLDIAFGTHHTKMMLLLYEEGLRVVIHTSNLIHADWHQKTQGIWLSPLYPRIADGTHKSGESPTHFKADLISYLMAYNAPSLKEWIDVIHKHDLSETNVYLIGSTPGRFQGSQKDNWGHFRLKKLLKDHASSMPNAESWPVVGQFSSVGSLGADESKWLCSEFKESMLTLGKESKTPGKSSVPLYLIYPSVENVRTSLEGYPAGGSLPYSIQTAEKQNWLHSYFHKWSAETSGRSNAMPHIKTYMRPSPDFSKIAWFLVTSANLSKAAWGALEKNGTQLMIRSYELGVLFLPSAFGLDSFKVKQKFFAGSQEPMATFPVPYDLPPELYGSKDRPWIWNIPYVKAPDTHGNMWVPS
Sequence of Thyrotropin receptor (Homo sapiens) (P16473 whole entry, looked up): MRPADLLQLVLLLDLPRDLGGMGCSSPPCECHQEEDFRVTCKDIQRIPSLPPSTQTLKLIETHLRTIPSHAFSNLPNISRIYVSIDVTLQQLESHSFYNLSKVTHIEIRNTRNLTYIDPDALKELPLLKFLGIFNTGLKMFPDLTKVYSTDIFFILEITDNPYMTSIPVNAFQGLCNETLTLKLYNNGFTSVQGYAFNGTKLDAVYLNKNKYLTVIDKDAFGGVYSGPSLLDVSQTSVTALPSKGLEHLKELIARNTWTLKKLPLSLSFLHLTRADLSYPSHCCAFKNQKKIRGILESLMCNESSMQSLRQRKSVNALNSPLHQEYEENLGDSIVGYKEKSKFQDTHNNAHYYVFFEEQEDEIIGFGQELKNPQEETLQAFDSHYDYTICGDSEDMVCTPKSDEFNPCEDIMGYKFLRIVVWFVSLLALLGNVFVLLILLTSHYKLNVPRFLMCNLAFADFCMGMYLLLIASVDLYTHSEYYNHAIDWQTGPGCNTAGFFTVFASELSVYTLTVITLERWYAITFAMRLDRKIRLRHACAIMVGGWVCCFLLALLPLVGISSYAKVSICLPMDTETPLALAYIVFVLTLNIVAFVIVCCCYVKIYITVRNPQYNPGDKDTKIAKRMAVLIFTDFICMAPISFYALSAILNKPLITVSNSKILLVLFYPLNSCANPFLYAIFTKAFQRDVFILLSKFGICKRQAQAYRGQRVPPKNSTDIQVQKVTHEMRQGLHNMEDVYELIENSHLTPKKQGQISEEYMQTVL
Sequence of Galactokinase (Homo sapiens) (P51570 whole entry, looked up): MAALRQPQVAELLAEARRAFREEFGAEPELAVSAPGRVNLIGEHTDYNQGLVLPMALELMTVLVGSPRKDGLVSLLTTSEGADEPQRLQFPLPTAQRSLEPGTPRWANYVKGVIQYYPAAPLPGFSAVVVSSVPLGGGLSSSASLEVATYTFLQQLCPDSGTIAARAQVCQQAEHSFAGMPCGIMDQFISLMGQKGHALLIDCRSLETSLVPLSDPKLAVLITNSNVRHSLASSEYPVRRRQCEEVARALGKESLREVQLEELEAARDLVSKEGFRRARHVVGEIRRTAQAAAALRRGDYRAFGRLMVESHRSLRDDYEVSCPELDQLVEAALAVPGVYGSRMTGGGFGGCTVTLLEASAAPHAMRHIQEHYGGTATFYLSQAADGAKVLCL
Sequence of Transient receptor potential cation channel subfamily V member 1 (Homo sapiens) (Q8NER1 whole entry, looked up): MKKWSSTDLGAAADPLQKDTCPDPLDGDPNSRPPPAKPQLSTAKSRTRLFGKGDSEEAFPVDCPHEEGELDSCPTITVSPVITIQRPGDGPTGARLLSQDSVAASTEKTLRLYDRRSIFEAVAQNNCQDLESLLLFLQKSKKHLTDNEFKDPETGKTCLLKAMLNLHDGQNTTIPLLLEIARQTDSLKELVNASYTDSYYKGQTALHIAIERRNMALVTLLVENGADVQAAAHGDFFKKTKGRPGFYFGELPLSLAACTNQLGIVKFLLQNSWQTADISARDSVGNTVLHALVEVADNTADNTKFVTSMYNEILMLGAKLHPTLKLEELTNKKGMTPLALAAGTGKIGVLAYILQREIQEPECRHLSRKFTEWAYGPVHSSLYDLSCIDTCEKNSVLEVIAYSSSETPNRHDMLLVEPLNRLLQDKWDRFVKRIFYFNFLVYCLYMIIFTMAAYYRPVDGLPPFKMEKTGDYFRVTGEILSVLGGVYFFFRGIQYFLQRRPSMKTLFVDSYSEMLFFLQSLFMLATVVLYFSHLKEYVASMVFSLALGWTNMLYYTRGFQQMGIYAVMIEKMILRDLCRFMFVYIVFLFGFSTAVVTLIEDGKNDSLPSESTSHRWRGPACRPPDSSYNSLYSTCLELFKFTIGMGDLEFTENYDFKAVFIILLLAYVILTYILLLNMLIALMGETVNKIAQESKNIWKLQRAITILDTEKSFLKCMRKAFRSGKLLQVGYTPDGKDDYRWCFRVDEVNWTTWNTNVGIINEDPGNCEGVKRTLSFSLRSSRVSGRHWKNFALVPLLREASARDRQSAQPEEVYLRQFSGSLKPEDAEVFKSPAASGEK

Regarding `CCOc1ccc(N=Nc2ccc(N)cc2N)cc1`, the Potency entry in test [1] was “inactive”. On the same count and under the same terms, the result for `COc1cc(-c2ccc(-[n+]3nc(-c4ccccc4)nn3-c3ccc([N+](=O)[O-])cc3)c(OC)c2)ccc1-[n+]1nc(-c2ccccc2)nn1-c1ccc([N+](=O)[O-])cc1` reads “inactive”; that for `O=C(Nc1ccc(Br)cc1)c1cc(Br)c(Br)s1`, “inactive”. As to `O=C(O)c1cc(O)c2c(c1)[O][Bi][O]2`, in test [2], the Potency is 15.8 µM (active). Further, the Potency result in test [1] and in test [3] was “inactive” each time. For `CO[C@H](C(=O)[C@@H](O)[C@@H](C)O)C1Cc2cc3cc(O[C@H]4C[C@@H](O[C@H]5C[C@@H](O)[C@H](O)[C@@H](C)O5)[C@@H](O)[C@@H](C)O4)c(C)c(O)c3c(O)c2C(=O)[C@H]1O[C@H]1C[C@@H](O[C@H]2C[C@@H](O[C@H]3C[C@](C)(O)[C@H](O)[C@@H](C)O3)[C@H](O)[C@@H](C)O2)[C@H](O)[C@@H](C)O1` (stereo not given in full), the Potency entry in test [1] and in test [3] was “inactive” each time. `Clc1cc(Cl)c(OCC#CI)cc1Cl`: the Potency in test [1] is 12.6 µM (active). Besides, the Potency entry in test [3] was “inactive”. As to `CC[N+](C)(C)Cc1ccccc1Br`, the result in test [4], in test [5], in test [6] and in test [7] was inactive. For the same compound, the Potency entry in test [1] and in test [3] was “inactive” each time. On to `C#C[C@]1(O)CC[C@H]2[C@@H]3CCC4=CCCC[C@@H]4[C@H]3C(=C)C[C@@]21CC`, for which, in test [1], the Potency entry was “inactive”. Regarding `CN(C)CCCN1c2ccccc2C(C)(C)c2ccccc21`, the Potency entry in test [1] is “inactive”. Still for that read-out and setting: the result for `CC(C)N=c1cc2n(-c3ccc(Cl)cc3)c3ccccc3nc-2cc1Nc1ccc(Cl)cc1` reads “inactive”; that for `CCCC(=O)O[C@]1(C(=O)CCl)[C@H](C)C[C@@H]2[C@H]3CCC4=CC(=O)C=C[C@]4(C)[C@@]3(F)C(=O)C[C@@]21C`, “inactive”.

Source of the values: PubChem BioAssay (NCATS).
